Active and inactive are the calls of the source.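 How the source made its calls: active means inhibition above 20% together with a positive visual image hit; inconclusive means visual image hit but inhibition not above 20%; inactive means no visual image hit.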

The test is described as follows: inhibitors of TNFa-induced NFkB p65 translocation, primary screen, imaging, HUVEC, MLSMR starter and 10KST1 sets (AID 438).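 Further: compound added about 3h40 before a 20 min TNFalpha stimulation.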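 On inhibition: signal is the nuclear over cytoplasmic p65 intensity ratio per well.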 To be noted: HUVEC TNFa-induced p65 nuclear translocation; cell count: measured here: nuclei count (cytotoxicity indicator), at 2.08 µM; inhibition: at 2 µM, stronger effect = higher value, 0% TNFa-plus-vehicle, 100% no-TNFa wells.
For `CCCCCn1c(CN2CCN(C(=O)c3ccco3)CC2)nc2c1c(=O)n(C)c(=O)n2C`, the cell count turned out to be 726 and the inhibition is -14.6% (inactive).

Take `Cc1cc(C(=O)COC(=O)C2COc3ccccc3O2)c(C)n1CC1CCCO1` (stereo not given): the cell count is 460 and the inhibition is 0.5% (inactive).

Turning to `COC(=O)Oc1c(Br)c(=O)oc2ccccc12`, the cell count was 594 and the inhibition is 7.7% (inactive).

With `CCOC(=O)CN1CC23C=CC(O2)C(C(=O)Nc2ccc(OCC)cc2)C3C1=O` (stereo not given), the inhibition was 0.7% (inactive) and the cell count was 615.

Regarding `O=C(Cn1cc2c(n1)CCCC2)NCCc1ccccc1`, the cell count came to 792 and the inhibition is -3.7% (inactive).

`CCCC1(C(=O)OCC)NC(c2ccc(N(C)C)cc2)C2C(=O)N(c3ccc(F)cc3)C(=O)C21` (stereo not given): the cell count is 505 and the inhibition was -10% (inactive).

For `COC(=O)c1ccc(NC(=O)CN2CCCC2)cc1`, the cell count was 612 and the inhibition was -11.4% (inactive).

In the case of `C=CCc1ccccc1OCCCCN1CCCC1`, the cell count came to 750 and the inhibition was -8% (inactive).

Take `O=C(NCc1ccc2c(c1)OCO2)c1ccccn1`: the inhibition is -2% (inactive) and the cell count worked out at 345.

Consider `O=C(CSc1nnc(NC(=O)C2CCC2)s1)NC1CC1`, for which the cell count was 488 and the inhibition was 0.8% (inactive).

On to `CCOC(=O)Cc1nnc2c(Nc3ccc(C)cc3)nc3nonc3n12`, for which the cell count is 352 and the inhibition is 1% (inactive).

Regarding `COc1ccc(C(=O)NCC(=O)NC2=NCCS2)cc1`, the inhibition was -11.6% (inactive) and the cell count is 772.

As to `Cc1nc(NC(=O)c2ccccc2)sc1-c1csc(NCc2ccco2)n1`, the inhibition was -2.4% (inactive) and the cell count was determined as 301.

On to `COc1ccccc1-c1nnc(SCC(=O)NC2CCCCC2)o1`, for which the inhibition was -7.8% (inactive) and the cell count amounted to 490.

For `O=C(CSc1nnnn1-c1ccc(Cl)cc1)NC(=O)Nc1ccc2c(c1)OCCO2`, the cell count turned out to be 336 and the inhibition was 5.6% (inactive).

Turning to `O=C(CCC(=O)c1cccs1)NCc1ccccc1`, the inhibition was -0.2% (inactive) and the cell count was found to be 462.

With `Cn1c(=O)oc2cc(S(=O)(=O)N3CCN(c4ccccn4)CC3)ccc21`, the cell count was 826 and the inhibition was 8% (inactive).

With `CC(=O)c1ccccc1Oc1nc(CN2CCOCC2)nc2scc(-c3cccs3)c12`, the cell count amounted to 330 and the inhibition was -5.7% (inactive).

For `Cc1ccc(NC(=O)CCC(=O)O)cc1F`, the cell count turned out to be 381 and the inhibition is 9.4% (inactive).

On to `Cc1c(C#N)c2ncnc(-c3ccccc3)c2n1-c1ccccc1`, for which the cell count was 287 and the inhibition is 0.4% (inactive).

In the case of `O=C(c1ccc(CSCc2ccccc2F)o1)N1CCN(c2ccc(N3CCOCC3)nn2)CC1`, the cell count came out at 504 and the inhibition was -13.1% (inactive).

As to `COc1ccc(N2CCN(C(=O)c3c(-c4ccccc4)noc3C)CC2)cc1`, the cell count is 650 and the inhibition was 1.1% (inactive).

With `Cn1c(=O)[nH]c(=O)c2c1nc(N1CCNCC1)n2CCOc1ccccc1`, the cell count came out at 321 and the inhibition is -3.8% (inactive).

As for `CC1CCCCN1CCNS(=O)(=O)c1ccc2c(c1)oc(=O)n2C` (stereo not given), the inhibition is 0.3% (inactive) and the cell count was 248.

For `CN1CCN(Cc2nc3c(c(=O)[nH]c(=O)n3C)n2CCc2ccccc2)CC1`, the cell count is 632 and the inhibition was 7.4% (inactive).

For the compound `O=C(c1ccco1)N1CCN(C(=O)c2sccc2-c2ccccc2)CC1`, the cell count is 310 and the inhibition was 20.7% (inactive).

Consider `CC(C)CN(C(=O)c1ccc(=O)n(C)n1)c1nc2ccccc2s1`, for which the inhibition was 4.8% (inactive) and the cell count worked out at 369.

In the case of `CCOC(=O)N1CCC(NC(=O)CN2C(=O)CCSc3ccccc32)CC1`, the inhibition was -8.5% (inactive) and the cell count turned out to be 807.

Regarding `CCOc1ccc(NC(=O)CN2C(=O)C3CCCN3C2=O)cc1` (stereo not given), the cell count came out at 551 and the inhibition is -13.7% (inactive).

Turning to `COc1ccc(-c2ccc(-c3noc(-c4ccccc4OC)n3)c(OC)n2)cc1`, the inhibition is 16.9% (inactive) and the cell count turned out to be 294.

Regarding `Cc1ccc(S(=O)(=O)N2CCN(CCO)CC2)cc1-c1nnc2c3ccccc3c(C)nn12`, the cell count was found to be 357 and the inhibition was -0.4% (inactive).

With `CN(C)c1ccc(NC(=O)c2cc3c(=O)n4ccccc4nc3n2C)cc1`, the inhibition is -10.7% (inactive) and the cell count amounted to 216.

With `Cc1cc(NC(=O)c2cccc(S(=O)(=O)N3CC(c4ccccc4)CC3=O)c2)no1` (stereo not given), the cell count was determined as 873 and the inhibition is -1.2% (inactive).

Turning to `CN(CCc1ccccn1)C(=O)CCNC(=O)Cn1cnc2ccccc2c1=O`, the inhibition is -7.4% (inactive) and the cell count came out at 202.

With `Cc1onc(-c2c(Cl)cccc2Cl)c1C(=O)NCC1CCCO1` (stereo not given), the cell count was determined as 394 and the inhibition was 6.8% (inactive).

For the compound `CCOC(=O)C1(c2ccccc2)NC(c2ccc(N(C)C)cc2)C2C(=O)N(C)C(=O)C21` (stereo not given), the inhibition was -4% (inactive) and the cell count is 450.

For `COc1ccc(C2C(C(=O)Nc3cccnc3)=C(C)Nc3nc(-c4cccs4)nn32)cc1OC` (stereo not given), the inhibition was 5.1% (inactive) and the cell count stood at 543.

For `CN(C)S(=O)(=O)Nc1ccc(Br)cc1F`, the inhibition is -11.1% (inactive) and the cell count worked out at 688.

In the case of `CNC(=O)c1ccsc1NC(=O)CN1C(=O)CCC1=O`, the cell count was 469 and the inhibition was -5.4% (inactive).

`CC(C)C(NC(=O)OCc1ccccc1)C(=O)OCC(=O)NCc1ccco1` (stereo not given): the cell count was 511 and the inhibition was -2.9% (inactive).
